Broadly, the inhibition is the relative decrease from the control value, in per cent.

Structures are written as SMILES. Among all 220,000 compounds or so, about 2,000 (0.91%) were called active. About 2% were inconclusive and are not listed. Rule as the data show it: inconclusive = inhibition above about 80% without an active follow-up result; inactive = below that; test concentration not stated here. Only a sample is shown. Measured potencies and affinities stand elsewhere.

These results are taken from PubChem BioAssay AID1626 (SRMLSC, 2009).

The experiment can be described thus: M. tuberculosis H37Rv growth inhibitors, H37Rv strain (AID 1626).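 Also: bacteria incubated seven days before Alamar blue readout; 0% = bacteria only wells and 100% = bacteria with antibiotic wells.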 The note with it: active compounds read high, concentration not given here.
As to `COc1ccc(C(=O)NCCNc2ccccc2[N+](=O)[O-])cc1`, the inhibition was -4.94% (inactive).

As for `O=C(COC(=O)Cn1cnc2ccccc21)NCCc1ccc(Cl)cc1`, the inhibition is -3.57% (inactive).

In the case of `CC1(C)c2[nH]c3ccccc3c2C[C@@H]2C(=O)N(Cc3ccccc3)C(=O)N21`, the inhibition is 2.35% (inactive).

Turning to `Cc1cccc(CN2C(=O)[C@H]3Cc4c([nH]c5ccccc45)C(C)(C)N3C2=O)c1`, the inhibition is 17.7% (inactive).

In the case of `C=CCn1c(=O)c2c(C)c(C)sc2n2c(Nc3ccccc3)nnc12`, the inhibition is -3.44% (inactive).

For `O=C(CNc1cccc(Cl)c1)NNC(=S)NCc1ccccc1`, the inhibition is -0.97% (inactive).

Regarding `COC(=O)/C=c1/sc2n(c1=O)CCN=2`, the inhibition is -5.21% (inactive).

In the case of `CSc1ccc(CN2CCCC(CO)(Cc3ccccc3)C2)cc1` (centres undefined), the inhibition is -4.33% (inactive).

For `CCn1cnc2sc(C(=O)Nc3ccccc3OC)c(C)c2c1=O`, the inhibition is 2.12% (inactive).

In the case of `CCn1cnc2sc(C(=O)O)c(C)c2c1=O`, the inhibition is -6.48% (inactive).

As to `Cc1ccc(OCCn2cnc3sc(C(N)=O)c(C)c3c2=O)cc1`, the inhibition was 11.2% (inactive).

On to `Cc1c(C(=O)O)sc2ncn(C)c(=O)c12`, for which the inhibition is -6.12% (inactive).

On to `Cc1ccc(CC(=O)NCc2ccc3c(c2)OCO3)cc1`, for which the inhibition is 23.6% (inactive).

For the compound `O=C(O)C1(P(=O)(c2ccc(Cl)cc2)c2ccc(Cl)cc2)CC1`, the inhibition was 1.34% (inactive).

In the case of `CCc1ccc(OCC2c3cc(OC)c(OC)cc3CCN2C(=S)NCCOC)cc1` (centres undefined), the inhibition is 0.42% (inactive).

For the compound `CSc1nnc(CNC(=O)c2ccccc2)n1-c1cccc(C)c1`, the inhibition is -0.55% (inactive).

Turning to `O=C(O)c1ccccc1N1C(=O)C2C3CCC(C3)C2C1=O` (centres undefined), the inhibition was -3.82% (inactive).

On to `CSC1=NCCN1C(=O)c1c(F)cccc1Cl`, for which the inhibition was 1.18% (inactive).

For `Cc1ccc(S(=O)(=O)N2CCOCC2)cc1C(=O)NCc1ccco1`, the inhibition was -8.9% (inactive).

For the compound `Cc1cc2ccccc2n1CCNC(=O)COc1ccccc1`, the inhibition is 13.1% (inactive).

Take `O=C(COc1ccc2ccccc2c1)NCCn1ccc2ccccc21`: the inhibition is 9.42% (inactive).

As for `Cc1nn(CC(=O)Nc2ccc3c(c2)nc2n3CCN(C3CCCCC3)C2)c(=O)c2ccccc12`, the inhibition was -1.06% (inactive).

In the case of `Cc1nn(Cc2ccc(Cl)c(Cl)c2)c(C)c1NC(=O)c1noc2c1CCCCC2`, the inhibition is -6.28% (inactive).

For the compound `COc1ccc(C(=O)CSc2nnc3ccc(-c4ccccn4)nn23)cc1`, the inhibition was 2.65% (inactive).

Consider `Cc1nc2ccccc2nc1SCC(=O)c1ccccc1`, for which the inhibition is 8.55% (inactive).

For `CCCc1nc(SCC(=O)c2ccc(F)cc2)c2ccccc2n1`, the inhibition was 8.42% (inactive).

On to `Cc1nc(-c2ccccn2)nc(SCC(=O)N2CCOCC2)c1Cl`, for which the inhibition was 3.81% (inactive).

For the compound `COc1ccc(C(=O)CSc2nnc(-c3ccccn3)n2Cc2ccco2)cc1`, the inhibition was -7.14% (inactive).

For `Cn1c(SCC(=O)c2ccc(F)cc2)nc2cccnc21`, the inhibition was 3.26% (inactive).
